# Measurements as given in PubChem BioAssay (EPA / NIEHS).
# Inconclusive results are not listed. Activity calls are given as the source filed them. Rule for the calls: active = hit-call score of the fitted dose curve at least 0.9, where 1 is the maximum; inconclusive = response in the unintended direction; inactive = score below 0.9.
# Tests used:
# [1] = molecular target: human Opioid Receptor Mu (Opiate Mu), OPRM1 (gene 4988) (UniProt P35372); experiment: NVS_GPCR_hOpiate_mu: NovaScreen (NVS) G Protein-Coupled Receptor Assay for human Opioid Receptor Mu (Opiate Mu) (AID 2283290);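 note: hits lower bound tracer signal versus DMSO meaning displacement of the ligand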
# Chain of human Opioid Receptor Mu (Opiate Mu), OPRM1 (gene 4988) (P35372 whole entry, looked up): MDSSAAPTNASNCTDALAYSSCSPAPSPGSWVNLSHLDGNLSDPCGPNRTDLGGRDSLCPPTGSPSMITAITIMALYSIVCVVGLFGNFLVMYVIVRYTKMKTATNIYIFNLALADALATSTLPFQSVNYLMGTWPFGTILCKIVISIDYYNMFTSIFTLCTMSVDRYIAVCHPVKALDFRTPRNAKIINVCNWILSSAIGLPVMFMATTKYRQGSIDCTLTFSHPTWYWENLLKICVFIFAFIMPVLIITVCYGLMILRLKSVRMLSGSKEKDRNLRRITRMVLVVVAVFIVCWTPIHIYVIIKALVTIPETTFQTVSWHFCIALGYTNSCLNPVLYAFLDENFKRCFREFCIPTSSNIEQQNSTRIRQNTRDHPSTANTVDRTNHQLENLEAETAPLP
# Summary of the method: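 Primary screen in duplicate at 25 uM, with actives followed in concentration series. CHO-derived receptor membranes, cell-free; bound radioligand read by scintillation counting after filtration at 2.5 h, decrease scored against DMSO.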
# [2] = molecular target: mouse Cholecystokinin, CCK2 Receptor (CCKB), Cckbr (gene 12426) (UniProt P56481); experiment: NVS_GPCR_mCKKBCentral: NovaScreen (NVS) G Protein-Coupled Receptor Assay for mouse Cholecystokinin, CCK2 Receptor (CCKB) (AID 2283293)
# Chain of mouse Cholecystokinin, CCK2 Receptor (CCKB), Cckbr (gene 12426) (P56481 whole entry, looked up): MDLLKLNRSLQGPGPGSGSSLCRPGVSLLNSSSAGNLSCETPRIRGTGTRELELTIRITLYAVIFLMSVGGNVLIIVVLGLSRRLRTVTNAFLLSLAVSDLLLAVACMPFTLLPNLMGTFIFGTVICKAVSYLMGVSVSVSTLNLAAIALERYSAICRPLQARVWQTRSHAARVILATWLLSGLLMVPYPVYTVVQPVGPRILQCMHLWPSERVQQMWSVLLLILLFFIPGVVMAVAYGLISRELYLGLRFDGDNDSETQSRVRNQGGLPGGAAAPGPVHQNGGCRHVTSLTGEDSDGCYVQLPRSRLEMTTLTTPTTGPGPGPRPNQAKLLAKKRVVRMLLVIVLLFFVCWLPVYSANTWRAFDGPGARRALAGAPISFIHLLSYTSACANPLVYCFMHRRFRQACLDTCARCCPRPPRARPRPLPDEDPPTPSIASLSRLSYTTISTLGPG
# Summary of the method: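 Radioligand displacement binding on mouse forebrain membranes, 2 h exposure, filter-based scintillation counting. Primary screen in duplicate at 25 uM; actives (e.g. ≥30% inhibition) retested in concentration-response up to 50 uM; loss of binding signal relative to DMSO.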
# [3] = molecular target: rat Serotonin, 5-Hydroxytryptamine Receptor (5HT), Non-Selective Binding, Htr1a (gene 24473) (UniProt P19327); experiment: NVS_GPCR_r5HT_NonSelective: NovaScreen (NVS) G Protein-Coupled Receptor Assay for rat Serotonin, 5-Hydroxytryptamine Receptor (5HT), Non-Selective Binding (AID 2283295)
# Chain of rat Serotonin, 5-Hydroxytryptamine Receptor (5HT), Non-Selective Binding, Htr1a (gene 24473) (P19327 whole entry, looked up): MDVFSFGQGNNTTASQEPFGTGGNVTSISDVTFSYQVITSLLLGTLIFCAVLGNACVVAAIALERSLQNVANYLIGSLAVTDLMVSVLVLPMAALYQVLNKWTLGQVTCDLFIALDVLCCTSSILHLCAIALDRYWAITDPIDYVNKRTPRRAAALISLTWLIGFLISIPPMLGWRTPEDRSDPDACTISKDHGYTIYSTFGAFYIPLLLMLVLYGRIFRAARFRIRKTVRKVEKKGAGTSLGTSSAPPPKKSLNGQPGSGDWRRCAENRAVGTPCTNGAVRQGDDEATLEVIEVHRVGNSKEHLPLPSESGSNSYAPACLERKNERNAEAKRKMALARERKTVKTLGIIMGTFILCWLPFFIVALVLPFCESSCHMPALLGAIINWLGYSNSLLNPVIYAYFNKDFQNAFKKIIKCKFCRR
# Summary of the method: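 Radioligand displacement on rat cortical membranes, 1 h incubation, filter-based scintillation counting. Primary duplicates at 25 uM, actives retested in concentration series; loss of signal fitted against DMSO as baseline.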
# [4] = molecular target: rat Opioid Receptor, Non-selective Sodium (Na+) Binding, Oprm1 (gene 25601) (UniProt P33535); experiment: NVS_GPCR_rOpiate_NonSelectiveNa: NovaScreen (NVS) G Protein-Coupled Receptor Assay for rat Opioid Receptor, Non-selective Sodium (Na+) Binding (AID 2283311)
# Chain of rat Opioid Receptor, Non-selective Sodium (Na+) Binding, Oprm1 (gene 25601) (P33535 whole entry, looked up): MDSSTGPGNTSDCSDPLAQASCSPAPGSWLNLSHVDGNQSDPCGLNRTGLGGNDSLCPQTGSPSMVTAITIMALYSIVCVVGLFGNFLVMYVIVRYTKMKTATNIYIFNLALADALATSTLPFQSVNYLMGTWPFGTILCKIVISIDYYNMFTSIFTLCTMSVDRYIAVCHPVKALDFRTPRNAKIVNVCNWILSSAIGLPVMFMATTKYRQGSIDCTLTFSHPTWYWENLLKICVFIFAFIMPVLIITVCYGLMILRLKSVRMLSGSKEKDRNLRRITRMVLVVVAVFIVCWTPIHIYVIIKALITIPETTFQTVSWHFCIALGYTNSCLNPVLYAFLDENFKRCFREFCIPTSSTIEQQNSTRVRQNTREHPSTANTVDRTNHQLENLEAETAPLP
# Summary of the method: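 Rat forebrain membranes, radioligand displacement with filter scintillation counting, 1.5 h incubation. Screened in duplicate at 25 µM; hits then run in concentration-response up to 50 µM; loss of binding fitted versus DMSO.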
# [5] = molecular target: rat Opioid Receptor, Non-selective Binding, Oprm1 (gene 25601) (UniProt P33535); experiment: NVS_GPCR_rOpiate_NonSelective: NovaScreen (NVS) G Protein-Coupled Receptor Assay for rat Opioid Receptor, Non-selective Binding (AID 2283318)
# Chain of rat Opioid Receptor, Non-selective Binding, Oprm1 (gene 25601) (P33535 whole entry, looked up): as above
# Summary of the method: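 Rat forebrain membranes, cell-free radioligand binding with filter-based scintillation counting, read 1.5 h after dosing. Primary screen in duplicate at 25 uM; actives retested in concentration series. Loss of signal versus DMSO baseline scored.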
# [6] = molecular target: rat Adrenergic, Alpha 1A Receptor (Adra1A), Adra1a (gene 29412) (UniProt P43140); experiment: NVS_GPCR_rAdra1A: NovaScreen (NVS) G Protein-Coupled Receptor Assay for rat Adrenergic, Alpha 1A Receptor (Adra1A) (AID 2283296)
# Summary of the method: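 Rat cortical membranes pretreated with chlorethyl clonidine; competitive radioligand displacement, 1 h. Filter-based scintillation counting. Primary screen in duplicate at 25 uM, actives followed in concentration series.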
# [7] = tested on: rat Adrenergic, Alpha 1B Receptor (Adra1B), gene 24173; experiment: NVS_GPCR_rAdra1B: NovaScreen (NVS) G Protein-Coupled Receptor Assay for rat Adrenergic, Alpha 1B Receptor (Adra1B) (AID 2283297)
# Summary of the method: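 Rat liver membranes, radioligand displacement with filter-based scintillation detection, 1 h incubation. Primary screen in duplicate at 25 uM; actives retested in concentration series; activity relative to DMSO.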
# Adra2b (gene 24174) = Adra2b (gene 24174) (UniProt P19328); experiment: NVS_GPCR_rmAdra2B: NovaScreen (NVS) G Protein-Coupled Receptor Assay for hybird cells Adrenergic, Alpha 2B Receptor (Adra2B) (AID 2283306)
# Summary of the method: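 Radioligand filter-binding assay on membrane proteins from neuroglioma/blastoma hybrid cells (rodent), 1 h after dosing; scintillation counting, loss of signal vs DMSO. Primary screen in duplicate at 25 uM, actives then run in concentration series.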
# [8] = molecular target: rat Neurokinin-1 Receptor (NK1), Tacr1 (gene 24807) (UniProt P14600); experiment: NVS_GPCR_rNK1: NovaScreen (NVS) G Protein-Coupled Receptor Assay for rat Neurokinin-1 Receptor (NK1) (AID 2283309)
# Chain of rat Neurokinin-1 Receptor (NK1), Tacr1 (gene 24807) (P14600 whole entry, looked up): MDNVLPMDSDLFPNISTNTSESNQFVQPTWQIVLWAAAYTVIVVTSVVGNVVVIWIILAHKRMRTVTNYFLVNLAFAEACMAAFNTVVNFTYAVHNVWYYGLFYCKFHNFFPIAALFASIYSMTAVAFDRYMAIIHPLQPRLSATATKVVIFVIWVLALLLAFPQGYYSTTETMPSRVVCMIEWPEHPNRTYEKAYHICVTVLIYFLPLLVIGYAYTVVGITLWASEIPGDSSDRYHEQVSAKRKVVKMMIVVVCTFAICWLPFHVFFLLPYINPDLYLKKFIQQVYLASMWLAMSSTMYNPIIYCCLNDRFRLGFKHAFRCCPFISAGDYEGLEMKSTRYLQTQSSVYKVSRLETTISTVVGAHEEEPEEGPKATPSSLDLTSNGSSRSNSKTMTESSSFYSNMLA
# Summary of the method: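 Rat submaxillary gland membranes; radioligand displacement read by filter-based scintillation counting after 1 h. Primary screen in duplicate at 25 uM; actives retested in concentration series; loss of binding fitted versus DMSO.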
# [9] = molecular target: Metabotropic glutamate receptor 1 (Rattus norvegicus) (UniProt P23385); experiment: NVS_GPCR_rmMGluR1: NovaScreen (NVS) G Protein-Coupled Receptor Assay for rat Glutamate Metabotropic Receptor 1 (MGluR1) (AID 2283305)
# Summary of the method: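 Rat cerebellum membrane preparation, radioligand displacement binding read by filter-based scintillation counting 1 hour after dosing. Initial duplicate single-point screen at 25 uM, then concentration-response up to 50 uM; loss of signal versus DMSO baseline scored.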
# [10] = molecular target: rat Vasopressin 1 Receptor (V1), Avpr1a (gene 25107) (UniProt P30560); experiment: NVS_GPCR_rV1: NovaScreen (NVS) G Protein-Coupled Receptor Assay for rat Vasopressin 1 Receptor (V1) (AID 2283316)
# Chain of rat Vasopressin 1 Receptor (V1), Avpr1a (gene 25107) (P30560 whole entry, looked up): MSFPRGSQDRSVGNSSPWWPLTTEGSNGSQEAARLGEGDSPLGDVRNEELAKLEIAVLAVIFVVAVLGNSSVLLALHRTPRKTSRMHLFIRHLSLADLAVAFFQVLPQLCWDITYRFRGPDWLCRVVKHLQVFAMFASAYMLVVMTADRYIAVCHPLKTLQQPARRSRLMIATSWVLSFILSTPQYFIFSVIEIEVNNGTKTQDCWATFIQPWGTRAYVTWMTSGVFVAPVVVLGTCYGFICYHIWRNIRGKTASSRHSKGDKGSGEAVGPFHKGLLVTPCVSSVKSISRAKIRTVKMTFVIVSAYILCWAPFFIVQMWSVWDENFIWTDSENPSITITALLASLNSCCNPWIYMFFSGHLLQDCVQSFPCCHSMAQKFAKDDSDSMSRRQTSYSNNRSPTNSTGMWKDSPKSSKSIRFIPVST
# Summary of the method: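 Radioligand binding on rat liver membranes, 1.5 h incubation, filter-based scintillation counting. Single 25 uM screen in duplicate; chemicals meeting threshold (e.g. 30% inhibition) run in concentration-response up to 50 uM.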
# [11] = molecular target: rat Somatostatin Receptor (SST), Sstr1 (gene 25033) (UniProt P28646); experiment: NVS_GPCR_rSST: NovaScreen (NVS) G Protein-Coupled Receptor Assay for rat Somatostatin Receptor (SST) (AID 2283314)
# Summary of the method: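 Rat forebrain membranes; radioligand displacement read by filter-based scintillation counting 1 h after dosing. Primary screen in duplicate at 25 uM. Actives (e.g., 30% inhibition) were rerun as concentration-response to 50 uM max and fitted against DMSO.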
# [12] = molecular target: guinea pig Serotonin, 5-Hydroxytryptamine Receptor 4 (5HT4), HTR4 (gene 100135548) (UniProt O70528); experiment: NVS_GPCR_g5HT4: NovaScreen (NVS) G Protein-Coupled Receptor Assay for guinea pig Serotonin, 5-Hydroxytryptamine Receptor 4 (5HT4) (AID 2283294)
# Chain of guinea pig Serotonin, 5-Hydroxytryptamine Receptor 4 (5HT4), HTR4 (gene 100135548) (O70528 whole entry, looked up): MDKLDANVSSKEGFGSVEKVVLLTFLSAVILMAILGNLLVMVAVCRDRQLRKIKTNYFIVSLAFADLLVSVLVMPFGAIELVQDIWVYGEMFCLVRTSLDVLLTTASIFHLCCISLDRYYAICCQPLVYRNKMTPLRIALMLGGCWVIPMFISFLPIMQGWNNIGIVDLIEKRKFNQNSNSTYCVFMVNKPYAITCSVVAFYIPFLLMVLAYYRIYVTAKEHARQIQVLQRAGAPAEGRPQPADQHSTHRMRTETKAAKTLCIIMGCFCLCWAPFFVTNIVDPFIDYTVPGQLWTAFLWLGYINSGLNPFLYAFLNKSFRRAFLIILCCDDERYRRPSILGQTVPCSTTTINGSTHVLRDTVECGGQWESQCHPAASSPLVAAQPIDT
# Summary of the method: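 Guinea pig striatal membranes; radioligand competitive displacement, filtration and scintillation counting after 1 h. Primary screen in duplicate at 25 uM; actives then tested in concentration series; loss of binding signal fitted relative to DMSO.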
# [13] = molecular target: rat Gamma-Aminobutyric Acid Type B Receptor (GABBR), Gabbr1 (gene 81657) (UniProt Q9Z0U4); experiment: NVS_GPCR_rGABBR: NovaScreen (NVS) G Protein-Coupled Receptor Assay for rat Gamma-Aminobutyric Acid Type B Receptor (GABBR) (AID 2283301)
# Chain of rat Gamma-Aminobutyric Acid Type B Receptor (GABBR), Gabbr1 (gene 81657) (Q9Z0U4 whole entry, looked up): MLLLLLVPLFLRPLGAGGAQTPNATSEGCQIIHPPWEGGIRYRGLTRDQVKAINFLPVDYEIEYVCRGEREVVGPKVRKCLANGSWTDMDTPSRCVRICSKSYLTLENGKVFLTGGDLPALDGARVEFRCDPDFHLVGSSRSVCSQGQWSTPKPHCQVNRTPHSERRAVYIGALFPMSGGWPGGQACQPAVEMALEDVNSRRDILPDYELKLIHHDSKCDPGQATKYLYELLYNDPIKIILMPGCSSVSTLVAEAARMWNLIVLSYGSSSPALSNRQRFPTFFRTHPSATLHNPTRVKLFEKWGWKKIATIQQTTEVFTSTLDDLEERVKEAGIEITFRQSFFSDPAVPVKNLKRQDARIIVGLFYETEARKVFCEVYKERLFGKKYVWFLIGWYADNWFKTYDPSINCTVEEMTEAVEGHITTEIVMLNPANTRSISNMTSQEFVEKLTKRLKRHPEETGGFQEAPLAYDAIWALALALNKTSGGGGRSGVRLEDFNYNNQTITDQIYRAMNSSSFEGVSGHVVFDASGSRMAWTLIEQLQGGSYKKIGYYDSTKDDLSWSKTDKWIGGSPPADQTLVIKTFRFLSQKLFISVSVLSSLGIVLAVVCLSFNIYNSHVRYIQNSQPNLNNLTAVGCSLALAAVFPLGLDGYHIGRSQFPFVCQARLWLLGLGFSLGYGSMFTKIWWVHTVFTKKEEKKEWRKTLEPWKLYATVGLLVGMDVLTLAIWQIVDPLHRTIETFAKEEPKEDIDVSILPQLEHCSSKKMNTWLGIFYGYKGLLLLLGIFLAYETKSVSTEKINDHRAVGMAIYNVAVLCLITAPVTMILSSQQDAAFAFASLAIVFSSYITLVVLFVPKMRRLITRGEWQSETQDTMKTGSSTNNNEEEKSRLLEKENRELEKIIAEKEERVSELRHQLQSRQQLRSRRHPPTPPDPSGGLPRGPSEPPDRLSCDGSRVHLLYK
# Summary of the method: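 Radioligand displacement on rat cortical membranes, 1 h, filter-based scintillation counting. Primary screen at 25 uM in duplicate; compounds passing threshold re-tested in concentration-response up to 50 uM; loss of binding fitted against DMSO.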
# [14] = molecular target: rat Neurokinin-3 Receptor (NK3), Tacr3 (gene 24808) (UniProt P16177); experiment: NVS_GPCR_rNK3: NovaScreen (NVS) G Protein-Coupled Receptor Assay for rat Neurokinin-3 Receptor (NK3) (AID 2283310)
# Summary of the method: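 Rat cortical membranes; radioligand binding with filtration and scintillation counting, 2 h after dosing. Primary screen in duplicate at 25 uM, then concentration-response up to 50 uM; loss of binding signal relative to DMSO.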
# [15] = molecular target: rat Adrenergic Receptor, Beta (Adrb), Non-selective Binding, Adrb1 (gene 24925) (UniProt P18090); experiment: NVS_GPCR_rAdrb_NonSelective: NovaScreen (NVS) G Protein-Coupled Receptor Assay for rat Adrenergic Receptor, Beta (Adrb), Non-selective Binding (AID 2283298)
# Chain of rat Adrenergic Receptor, Beta (Adrb), Non-selective Binding, Adrb1 (gene 24925) (P18090 whole entry, looked up): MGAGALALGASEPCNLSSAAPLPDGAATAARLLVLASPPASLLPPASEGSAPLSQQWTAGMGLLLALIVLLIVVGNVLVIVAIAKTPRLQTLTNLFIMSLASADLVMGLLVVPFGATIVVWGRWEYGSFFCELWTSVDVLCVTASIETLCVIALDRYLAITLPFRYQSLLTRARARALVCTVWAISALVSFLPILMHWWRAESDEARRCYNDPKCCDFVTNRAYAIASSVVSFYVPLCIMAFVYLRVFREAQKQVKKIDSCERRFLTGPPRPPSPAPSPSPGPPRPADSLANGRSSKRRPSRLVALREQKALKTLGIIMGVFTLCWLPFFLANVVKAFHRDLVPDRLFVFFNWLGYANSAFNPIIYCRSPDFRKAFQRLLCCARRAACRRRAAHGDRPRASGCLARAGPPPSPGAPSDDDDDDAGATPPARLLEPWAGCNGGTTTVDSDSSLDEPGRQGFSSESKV
# Summary of the method: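 Non-selective beta-adrenergic radioligand binding in rat cortical membranes, 1 h incubation, filter-based scintillation read-out. Primary screen 25 uM in duplicate; hits retested in concentration-response up to 50 uM, DMSO baseline.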
# [16] = molecular target: guinea pig Bradykinin Receptor B2 (BK2), BDKRB2 (gene 100135486) (UniProt O70526); experiment: NVS_GPCR_gBK2: NovaScreen (NVS) G Protein-Coupled Receptor Assay for guinea pig Bradykinin Receptor B2 (BK2) (AID 2283292)
# Summary of the method: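 Radioligand displacement on guinea pig ileum membranes for 1 h, read by filter-based scintillation counting; loss of signal relative to DMSO. Compounds were screened in duplicate at 25 uM, and those passing the threshold were retested in concentration-response up to 50 uM.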
# [17] = molecular target: rat Neonicotinoid receptor (NNR), Chrna7 (gene 25302) (UniProt Q05941); experiment: NVS_LGIC_rNNR_BungSens: NovaScreen (NVS) Ligand-Gated Ion Channel Assay for rat Neonicotinoid receptor (NNR) (AID 2283315)
# Summary of the method: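 Radioligand displacement binding on rat cortical membranes, 2.5 h incubation, filtration and scintillation counting. Loss of specific binding fitted relative to DMSO.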
compound,measurement,setting,value
O=C(N[C@@H](Cc1ccccc1)[C@@H](O)C(=O)N1C[C@@H](O)[C@@H](O)C1)c1cc2cc(Cl)ccc2[nH]1,AC50,[1],4.96 µM (active)
same,AC50,[2],8.74 µM (active)
same,outcome,[3],inactive
same,AC50,[4],19.4 µM (active)
same,AC50,[5],25 µM (active)
CN1CCN(Cc2cc(-c3ccc4[nH]c(=O)oc4c3)co2)[C@@H](c2ccc(F)cc2)C1,AC50,[1],22 µM (active)
same,AC50,[3],0.0493 µM (active)
same,AC50,[6],10.3 µM (active)
same,AC50,[7],22 µM (active)
same,AC50,Adra2b (gene 24174),15.8 µM (active)
same,AC50,[8],22 µM (active)
same,outcome,[4],inactive
COc1ccc(S(=O)(=O)N2C(=O)[C@@](c3ccccc3OC)(N3C[C@H](O)C[C@H]3C(=O)N(C)C)c3cc(Cl)ccc32)c(OC)c1,AC50,[2],25 µM (active)
same,outcome,[9],inactive
same,AC50,[8],11.3 µM (active)
same,outcome,[10],inactive
COCCOC[C@H](CC1(C(=O)NC2CCC(C(=O)O)CC2)CCCC1)C(=O)Oc1ccc2c(c1)CCC2 (stereo partly drawn),AC50,[11],5.45 µM (active)
same,outcome,[5],inactive
Nc1nc(N)c2nc(CNc3ccc(C(=O)N[C@@H](CCC(=O)O)C(=O)O)cc3)cnc2n1,AC50,[1],5.21 µM (active)
Cc1cc(NC(=O)C(=O)O)cc(C)c1Oc1ccc(O)c2c1CCC2,outcome,[5],inactive
Cc1nc(C)nc(N2C[C@@H](C)N(c3ccnc([C@@H](C)O)n3)[C@@H](C)C2)n1,outcome,[12],inactive
same,outcome,Adra2b (gene 24174),inactive
COc1ccc2c(c1)c(CC(=O)O)c(C)n2C(=O)c1ccc(Cl)cc1,outcome,[13],inactive
Cc1cccc(Nc2cc(Cl)nc(SCC(=O)O)n2)c1C,AC50,[10],2.85 µM (active)
CCc1c(C(=O)NN2CCCCC2)nn(-c2ccc(Cl)cc2Cl)c1-c1ccc(Br)cc1,outcome,[1],inactive
same,outcome,[12],inactive
same,AC50,[3],12 µM (active)
same,outcome,[14],inactive
CC1=C(/C=C/C(C)=C/C=C/C(C)=C/CO)C(C)(C)CCC1,outcome,[1],inactive
same,outcome,[3],inactive
CC(C)c1ccc(C(=O)N=C(N)N)cc1S(C)(=O)=O,outcome,[15],inactive
same,AC50,[5],5.07 µM (active)
Oc1ccc2c(c1)OC[C@@H](N1CCC(O)(c3ccc(F)cc3)CC1)[C@H]2O,outcome,[1],inactive
same,outcome,[12],inactive
same,outcome,[7],inactive
same,AC50,[15],5.17 µM (active)
same,outcome,[4],inactive
same,outcome,[5],inactive
CCCCCCCCCCC,outcome,[16],inactive
CCOC(=O)C(C)(C)Oc1ccc(Cl)cc1,outcome,[8],inactive
same,outcome,[17],inactive
CC=Cc1ccc(O)c(OC)c1,outcome,[1],inactive
Cc1oc(-c2ccccc2)nc1CCOc1cccc2c1ccn2CCC(=O)O,AC50,[13],15.9 µM (active)
COc1cc(C=O)ccc1O,outcome,[16],inactive
CCCCc1ccc2c(n1)[C@@H](c1ccc(OC)cc1C[C@H](C)C(=O)O)[C@H](C(=O)O)[C@H]2c1ccc2c(c1)OCO2,AC50,[2],20 µM (active)
COc1cc(S(=O)(=O)O)c(C)cc1N=Nc1c(O)ccc2cc(S(=O)(=O)O)ccc12,AC50,[12],41.9 µM (active)
same,outcome,[7],inactive
same,AC50,[8],25 µM (active)
